# According to publication PMC7155171, “Probing the Open Global Health Chemical Diversity Library for Multistage-Active Starting Points for Next-Generation Antimalarials” (ACS Infectious Diseases, 2020):
# How the values were obtained:
# [1] = test system: P. berghei liver stage (PbLuc); parameters: species or system HepG2-A16-CD81; P. berghei luciferase sporozoite infection of hepatocytes, liver stage luminescence; settings: inhibitor; for PbLuc primary screen (10uM): inhibition % (n=1): 48 h
# [2] = test system: HepG2-A16-CD81 hepatocytes; parameters: Uninfected hepatocyte viability, CellTiter-Glo luminescence; settings: cytotoxicity primary screen, inhibitor
compound,measurement,setting,value
Cc1ncc(CN2CCc3[nH]c4cc(C(C)(C)C)nn4c(=O)c3C2)n1C [DDD01058400],PbLuc primary screen (10uM): inhibition % (n=1),[1],-12.3%
same,PbLuc primary screen (2uM): inhibition % (n=1),[1],26.69%
same,HepG2 toxicity primary screen (10uM): inhibition % (n=1),[2],8.62%
COc1cccc(Cn2nc(C)c3c(NC(=O)C(C)OC)[nH]nc32)c1 (stereo not drawn) [DDD01063202],PbLuc primary screen (10uM): inhibition % (n=1),[1],39.7%
same,PbLuc primary screen (2uM): inhibition % (n=1),[1],-10.78%
same,HepG2 toxicity primary screen (10uM): inhibition % (n=1),[2],-2.03%
CCc1c(C)[nH]c2cc(C3CCN(CCc4ccccc4)C3)nn2c1=O (stereo not drawn) [DDD01060567],PbLuc primary screen (10uM): inhibition % (n=1),[1],83.3%
same,PbLuc primary screen (2uM): inhibition % (n=1),[1],20.31%
same,HepG2 toxicity primary screen (10uM): inhibition % (n=1),[2],-20.1%
CN(CCCc1ccccc1)C(=O)CCC1=NC(=C2N=CN=N2)NO1 [DDD01062165],PbLuc primary screen (10uM): inhibition % (n=1),[1],22%
same,PbLuc primary screen (2uM): inhibition % (n=1),[1],-4.851%
same,HepG2 toxicity primary screen (10uM): inhibition % (n=1),[2],-44.845%
CCc1c(C)[nH]c2cc(C3CCN(Cc4ccc(F)cc4)C3)nn2c1=O (stereo not drawn) [DDD01060568],PbLuc primary screen (10uM): inhibition % (n=1),[1],66.5%
same,PbLuc primary screen (2uM): inhibition % (n=1),[1],40.31%
same,HepG2 toxicity primary screen (10uM): inhibition % (n=1),[2],-18.6%
Cn1cc(C(=O)N2CCCC(c3cc(=O)n(C)[nH]3)C2)cn1 (stereo not drawn) [DDD01060486],PbLuc primary screen (10uM): inhibition % (n=1),[1],19.6%
same,PbLuc primary screen (2uM): inhibition % (n=1),[1],27.39%
same,HepG2 toxicity primary screen (10uM): inhibition % (n=1),[2],-21.6%
Cc1nc(N2CCCC2)ncc1-c1cc(=O)n2ncnc2[nH]1 [DDD01038581],PbLuc primary screen (10uM): inhibition % (n=1),[1],16.8%
same,PbLuc primary screen (2uM): inhibition % (n=1),[1],10.62%
same,HepG2 toxicity primary screen (10uM): inhibition % (n=1),[2],10.6%
COCC(=O)N1Cc2[nH]c3c(C)c(-c4cccs4)nn3c(=O)c2C1 [DDD01056747],PbLuc primary screen (10uM): inhibition % (n=1),[1],27.2%
same,PbLuc primary screen (2uM): inhibition % (n=1),[1],46.04%
same,HepG2 toxicity primary screen (10uM): inhibition % (n=1),[2],-4.81%
Cn1nc(C2CC2)c(-c2ccc3c(c2)OCO3)c1N [DDD01074640],PbLuc primary screen (10uM): inhibition % (n=1),[1],16.5%
same,PbLuc primary screen (2uM): inhibition % (n=1),[1],58.6%
same,HepG2 toxicity primary screen (10uM): inhibition % (n=1),[2],-47.475%
Cc1[nH]n(C2CCS(=O)(=O)C2)c(=O)c1Cc1ccc(Br)cc1 (stereo not drawn) [DDD01026979],PbLuc primary screen (10uM): inhibition % (n=1),[1],43.4%
same,PbLuc primary screen (2uM): inhibition % (n=1),[1],14.54%
same,HepG2 toxicity primary screen (10uM): inhibition % (n=1),[2],-41.615%
Cc1nsc(N2CCCN(CC(=O)N(C)C3CC3)CC2)n1 [DDD01066804],PbLuc primary screen (10uM): inhibition % (n=1),[1],68.5%
same,PbLuc primary screen (2uM): inhibition % (n=1),[1],-11.55%
same,HepG2 toxicity primary screen (10uM): inhibition % (n=1),[2],-3.98%
CCn1[nH]cc2nc(-c3cc4c(cc3OC)OCO4)nc1-2 [DDD01244413],PbLuc primary screen (10uM): inhibition % (n=1),[1],-7.2%
same,PbLuc primary screen (2uM): inhibition % (n=1),[1],27.42%
same,HepG2 toxicity primary screen (10uM): inhibition % (n=1),[2],-2.99%
CCc1c(C)[nH]c2cc(C3CCN(Cc4cccnc4)C3)nn2c1=O (stereo not drawn) [DDD01060570],PbLuc primary screen (10uM): inhibition % (n=1),[1],-33.4%
same,PbLuc primary screen (2uM): inhibition % (n=1),[1],31.56%
same,HepG2 toxicity primary screen (10uM): inhibition % (n=1),[2],-25.4%
CCn1[nH]cc2nc(-c3cc(OC)c(OC)cc3OC)nc1-2 [DDD01254934],PbLuc primary screen (10uM): inhibition % (n=1),[1],26.5%
same,PbLuc primary screen (2uM): inhibition % (n=1),[1],13.04%
same,HepG2 toxicity primary screen (10uM): inhibition % (n=1),[2],-2.61%
COCCCC(=O)N1CC(=O)Nc2cc(Br)ccc21 [DDD01075689],PbLuc primary screen (10uM): inhibition % (n=1),[1],-20.4%
same,PbLuc primary screen (2uM): inhibition % (n=1),[1],22.41%
same,HepG2 toxicity primary screen (10uM): inhibition % (n=1),[2],5.89%
Clc1cccc(-c2cccc(N3CCC(NC4CCOCC4)CC3)c2)c1 [DDD01252000],PbLuc primary screen (10uM): inhibition % (n=1),[1],84%
same,PbLuc primary screen (2uM): inhibition % (n=1),[1],-46.68%
same,HepG2 toxicity primary screen (10uM): inhibition % (n=1),[2],-4.24%
CCc1nn(C)c(N)c1-c1ccc2c(c1)OCO2 [DDD01074639],PbLuc primary screen (10uM): inhibition % (n=1),[1],53.6%
same,PbLuc primary screen (2uM): inhibition % (n=1),[1],37.53%
same,HepG2 toxicity primary screen (10uM): inhibition % (n=1),[2],-45.08%
CCCc1nn(C)c(N)c1-c1ccc2c(c1)OCO2 [DDD01074641],PbLuc primary screen (10uM): inhibition % (n=1),[1],27.6%
same,PbLuc primary screen (2uM): inhibition % (n=1),[1],5.918%
same,HepG2 toxicity primary screen (10uM): inhibition % (n=1),[2],-51.45%
Cc1nnsc1C(=O)N1CCCCC1c1cc2[nH]c(C)c(C)c(=O)n2n1 (stereo not drawn) [DDD01059036],PbLuc primary screen (10uM): inhibition % (n=1),[1],19.3%
same,PbLuc primary screen (2uM): inhibition % (n=1),[1],-26.26%
same,HepG2 toxicity primary screen (10uM): inhibition % (n=1),[2],-5.93%
COc1cc2c(cc1-c1nc3c[nH]n(C(C)C)c-3n1)OCO2 [DDD01249461],PbLuc primary screen (10uM): inhibition % (n=1),[1],7.31%
same,PbLuc primary screen (2uM): inhibition % (n=1),[1],60.13%
same,HepG2 toxicity primary screen (10uM): inhibition % (n=1),[2],-6.85%
COCCC(=O)N1CCC(c2cc(=O)n(C)[nH]2)C1 (stereo not drawn) [DDD01060470],PbLuc primary screen (10uM): inhibition % (n=1),[1],0.301%
same,PbLuc primary screen (2uM): inhibition % (n=1),[1],15.3%
same,HepG2 toxicity primary screen (10uM): inhibition % (n=1),[2],-23.1%
CCC(CO)N(Cc1cccnc1)C(=O)c1ccc(C(F)(F)F)[nH]c1=O (stereo not drawn) [DDD01253913],PbLuc primary screen (10uM): inhibition % (n=1),[1],-28.9%
same,PbLuc primary screen (2uM): inhibition % (n=1),[1],20.89%
same,HepG2 toxicity primary screen (10uM): inhibition % (n=1),[2],-1.12%
